SMILES strings stand for the structures. Counter-ions that a name gives are not always drawn. About 40 (3%) of roughly 1,300 compounds showed activity. The sample as a whole holds a higher share of actives than the screen did. Values without a mark were called inactive.

The assay has as its system Plasmodium falciparum NF54/iGP1_RE9H ulg8 stage V gametocytes. The assay is described as follows: gametocyte viability (luciferase signal relative to DMSO control) (% of DMSO control); higher = less gametocytocidal activity, active = 50 or less. The settings on record: exposure time: 72 h. The gist of the method:
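Gametocyte viability is reported relative to the average of DMSO vehicle wells on the same plate. The assay used day-12 stage V NF54/iGP1_RE9Hulg8 gametocytes at ~2.5% gametocytemia and 3% hematocrit, in 0.5% Albumax II medium, added to 96-well plates of compounds spotted in nanolitre volumes for final 10 µM or 1 µM, one well each. After 72 h at 37 °C, 90 µl was mixed with 10 µl D-luciferin (30 mg/ml), and luminescence was recorded with an IVIS Lumina II.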

In the case of `C=C1C[C@H]2[C@@H]3C=C(C)C4=CC(=O)CC[C@]4(C)[C@H]3CC[C@]2(C)[C@@]1(OC(C)=O)C(C)=O` [Melengestrol acetate], the gametocyte viability was 85.4 (concentration: 1 µM) and 87.2 (concentration: 10 µM).
With `CCN(CC)CCCC(C)Nc1c2ccc(Cl)cc2nc2ccc(OC)cc12` (stereo not drawn) [Quinacrine dihydrochloride dihydrate], the gametocyte viability is 113 (concentration: 1 µM) and 44.5 (active) (concentration: 10 µM).
For `CC(C)CN(C[C@@H](O)[C@H](Cc1ccccc1)NC(=O)O[C@H]1CO[C@H]2OCC[C@H]21)S(=O)(=O)c1ccc(N)cc1` [Darunavir], in that order: 82.6 and 81.5.
As for `COc1cc(C(=O)OCCCN2CCCN(CCCOC(=O)c3cc(OC)c(OC)c(OC)c3)CC2)cc(OC)c1OC` [Dilazep dihydrochloride], the gametocyte viability reads like this: (concentration: 1 µM) 85.4; (concentration: 10 µM) 94.7.
For `COc1ccc(CN(CCN(C)C)c2ccccn2)cc1` [Pyrilamine maleate], in that order: 90.9 and 100.
The like results for `CCC(C)(C)c1ccc(CC(C)CN2C[C@@H](C)O[C@@H](C)C2)cc1` (some centres not stated) [Amorolfine hydrochloride] were, in that order, 79.2 and 71.3.
For `C=CC(N)CCC(=O)O` (configuration not stated) [Vigabatrin], in that order: 84.9 and 90.6.
Regarding `CCCOc1ccc(C(=O)OCCN(CC)CC)cc1N` [Proparacaine hydrochloride], the gametocyte viability is, setting by setting: (concentration: 1 µM) 98.5; (concentration: 10 µM) 105.
On to `C[C@H](CCC(=O)O)[C@H]1CC[C@H]2[C@@H]3C(=O)C[C@@H]4CC(=O)CC[C@]4(C)[C@H]3CC(=O)[C@]12C` [Dehydrocholic acid], for which the gametocyte viability was 95.4 (concentration: 1 µM) and 93.6 (concentration: 10 µM).
`CC1=C(/C=C/C(C)=C/C=C/C(C)=C/C(=O)O)C(C)(C)CCC1` [Retinoic acid]: the gametocyte viability is 82.1 (concentration: 1 µM) and 64 (concentration: 10 µM).
For `Fc1ccc(C(c2ccc(F)cc2)N2CCN(C/C=C/c3ccccc3)CC2)cc1` [Flunarizine dihydrochloride], the gametocyte viability is 81.5 (concentration: 1 µM) and 95.1 (concentration: 10 µM).
Take `Cc1c(-c2ccccc2)oc2c(C(=O)OCCN3CCCCC3)cccc2c1=O` [Flavoxate hydrochloride]: the gametocyte viability is, setting by setting: (concentration: 1 µM) 92; (concentration: 10 µM) 87.
In the case of `N=c1nc(N2CCCCC2)cc(N)n1O` [Minoxidil], the gametocyte viability reads like this: (concentration: 1 µM) 102; (concentration: 10 µM) 96.
For `Cc1cc(C(=O)NNCc2ccccc2)no1` [Isocarboxazid], in that order: 98.7 and 85.
On to `CC(Oc1c(Cl)cccc1Cl)C1=NCCN1` (configuration not stated) [Lofexidine], for which the gametocyte viability is 92.5 (concentration: 1 µM) and 90.5 (concentration: 10 µM).
`Cn1nnc2c(C(N)=O)ncn2c1=O` [Temozolomide]: the gametocyte viability is, setting by setting: (concentration: 1 µM) 86.9; (concentration: 10 µM) 88.1.
As for `CC(C)c1ccc2oc3nc(N)c(C(=O)O)cc3c(=O)c2c1` [Amlexanox], the gametocyte viability by setting is: (concentration: 1 µM) 80; (concentration: 10 µM) 81.5.
For `CC(C(O)c1ccc(O)cc1)N1CCC(Cc2ccccc2)CC1` (configuration not stated) [Ifenprodil tartrate], the gametocyte viability by setting is: (concentration: 1 µM) 81.9; (concentration: 10 µM) 79.7.
For `CC1(C)O[C@@H]2C[C@H]3[C@@H]4C[C@H](F)C5=CC(=O)C=C[C@]5(C)[C@@]4(F)[C@@H](O)C[C@]3(C)[C@]2(C(=O)CO)O1` [Fluocinolone acetonide], in that order: 83.3 and 83.3.
In the case of `CC(C)(C)CC(C)(C)c1ccc(OCCOCC[N+](C)(C)Cc2ccccc2)cc1` [Benzethonium chloride], the gametocyte viability runs as follows: (concentration: 1 µM) 82.1; (concentration: 10 µM) 9.32 (active).
For `CC(C)(S)[C@@H](N)C(=O)O` [Penicillamine], in that order: 92.4 and 93.1.
For the compound `Cc1ncc(C[n+]2csc(CCO)c2C)c(N)n1` [Thiamine hydrochloride], the gametocyte viability runs as follows: (concentration: 1 µM) 94; (concentration: 10 µM) 89.4.
With `Cc1cc(C(C)(C)C)c(O)c(C)c1CC1=NCCN1` [Oxymetazoline hydrochloride], the gametocyte viability (concentration: 1 µM) is 89.6 and the gametocyte viability (concentration: 10 µM) is 90.7.
On to `NC[C@@H]1O[C@H](O[C@H]2[C@@H](O)[C@H](O[C@@H]3[C@@H](O)[C@H](N)C[C@H](N)[C@H]3O[C@H]3O[C@H](CN)[C@@H](O)[C@H](O)[C@H]3N)O[C@@H]2CO)[C@H](N)[C@@H](O)[C@@H]1O` [Neomycin sulfate], for which the gametocyte viability was 81.7 (concentration: 1 µM) and 84.7 (concentration: 10 µM).
As to `N#CC(c1ccc(Cl)cc1)c1c(Cl)cc(-n2ncc(=O)[nH]c2=O)cc1Cl` (configuration not stated) [Diclazuril], the gametocyte viability by setting is: (concentration: 1 µM) 92.9; (concentration: 10 µM) 91.4.
As for `CCOC(=O)C1=C(C)NC(C)=C(C(=O)OCC)C1c1ccccc1/C=C/C(=O)OC(C)(C)C` [Lacidipine], the gametocyte viability is 97.1 (concentration: 1 µM) and 96.5 (concentration: 10 µM).
For `CC(C)(Sc1cc(C(C)(C)C)c(O)c(C(C)(C)C)c1)Sc1cc(C(C)(C)C)c(O)c(C(C)(C)C)c1` [Probucol], the gametocyte viability (concentration: 1 µM) is 84.2 and the gametocyte viability (concentration: 10 µM) is 85.2.
For `CC#C[C@]1(O)CC[C@H]2[C@@H]3CCC4=CC(=O)CCC4=C3[C@@H](c3ccc(N(C)C)cc3)C[C@@]21C` [Mifepristone], in that order: 83.1 and 83.2.
For the compound `COc1cc(-c2ccc(N=Nc3ccc4c(S(=O)(=O)O)cc(S(=O)(=O)O)c(N)c4c3O)c(OC)c2)ccc1N=Nc1ccc2c(S(=O)(=O)O)cc(S(=O)(=O)O)c(N)c2c1O` [Chicago sky blue 6B], the gametocyte viability is 80.1 (concentration: 1 µM) and 82.1 (concentration: 10 µM).
Consider `COC1=C(OC)C(=O)C(CCCCCCCCCCO)=C(C)C1=O` [Idebenone], for which the gametocyte viability is, setting by setting: (concentration: 1 µM) 88; (concentration: 10 µM) 86.8.
The like results for `O=C(O)CN(CCN(CC(=O)O)CC(=O)O)CCN(CC(=O)O)CC(=O)O` [Pentetic acid] were, in that order, 101 and 101.
The like results for `OCCN1CCN(CC/C=C2/c3ccccc3Sc3ccc(Cl)cc32)CC1` [Zuclopenthixol hydrochloride] were, in that order, 100 and 95.8.
Regarding `COc1cccc(OC)c1C(=O)N[C@@H]1C(=O)N2[C@@H]1SC(C)(C)[C@@H]2C(=O)O` [Methicillin sodium], the gametocyte viability runs as follows: (concentration: 1 µM) 83.4; (concentration: 10 µM) 83.1.
The like results for `CC(=O)N(O)CCCCCNC(=O)CCC(=O)N(O)CCCCCNC(=O)CCC(=O)N(O)CCCCCN` [Deferoxamine mesylate] were, in that order, 90.6 and 82.7.
For `CCC(=O)OCC(=O)[C@@]1(OC(=O)CC)[C@H](C)C[C@H]2[C@H]3[C@H]([C@@H](O)C[C@@]21C)[C@@]1(C)C=CC(=O)C=C1C[C@H]3Cl` [Alclometasone dipropionate], the gametocyte viability is 83.6 (concentration: 1 µM) and 78.3 (concentration: 10 µM).
On to `Cc1c(Cl)cccc1Nc1ccccc1C(=O)O` [Tolfenamic acid], for which the gametocyte viability runs as follows: (concentration: 1 µM) 83.6; (concentration: 10 µM) 90.8.
Regarding `OCCN(CCO)c1nc(N2CCCCC2)c2nc(N(CCO)CCO)nc(N3CCCCC3)c2n1` [Dipyridamole], the gametocyte viability was 64.1 (concentration: 1 µM) and 41.1 (active) (concentration: 10 µM).
Consider `CCCCC(CC)CNC(=N)NC(=N)NCCCCCCNC(=N)NC(=N)NCC(CC)CCCC` (configuration not stated) [Alexidine dihydrochloride], for which the gametocyte viability reads like this: (concentration: 1 µM) 36.2 (active); (concentration: 10 µM) 0.515 (active).
On to `CCCCCCCCCCCCCCCC[N+](C)(C)CCN(Cc1ccc(OC)cc1)c1ncccn1` [Thonzonium bromide], for which the gametocyte viability reads like this: (concentration: 1 µM) 77; (concentration: 10 µM) 1.76 (active).
For `O=C(O)[C@H]1/C(=C/CO)O[C@@H]2CC(=O)N21` [Potassium clavulanate], in that order: 91.1 and 87.4.
For the compound `CC(N)CCCC(C)(C)O` (configuration not stated) [Heptaminol hydrochloride], the gametocyte viability reads like this: (concentration: 1 µM) 82.3; (concentration: 10 µM) 84.6.
For `OCCN1CCN(CCCN2c3ccccc3Sc3ccc(C(F)(F)F)cc32)CC1` [Fluphenazine dihydrochloride], in that order: 89.1 and 68.1.
On to `CCCC1C(=O)N2C(N(C)C)=Nc3ccc(C)cc3N2C1=O` (configuration not stated) [Azapropazone], for which the gametocyte viability reads like this: (concentration: 1 µM) 89.5; (concentration: 10 µM) 87.5.
For `Cc1cc(NC(=O)C2=C(O)c3ccccc3S(=O)(=O)N2C)no1` [Isoxicam], the gametocyte viability was 82.8 (concentration: 1 µM) and 81.8 (concentration: 10 µM).
`CCCNC(C)C(=O)Nc1c(C)csc1C(=O)OC` (stereo not drawn) [Articaine hydrochloride]: the gametocyte viability is 81.9 (concentration: 1 µM) and 83 (concentration: 10 µM).
Turning to `COc1cc2nc(N3CCN(C(=O)C4CCCO4)CC3)nc(N)c2cc1OC` (configuration not stated) [Terazosin hydrochloride], the gametocyte viability is 96.5 (concentration: 1 µM) and 92.6 (concentration: 10 µM).
Regarding `CCC(C)(C)C(=O)O[C@H]1C[C@@H](C)C=C2C=C[C@H](C)[C@H](CC[C@@H]3C[C@@H](O)CC(=O)O3)[C@H]21` [Simvastatin], the gametocyte viability was 80.4 (concentration: 1 µM) and 85.5 (concentration: 10 µM).
`CCCCCNC(=N)N/N=C/c1c[nH]c2ccc(OC)cc12` [Tegaserod maleate]: the gametocyte viability reads like this: (concentration: 1 µM) 88.4; (concentration: 10 µM) 6.12 (active).
For `CC(=O)Oc1cc(C(F)(F)F)ccc1C(=O)O` [Triflusal], in that order: 82.3 and 87.1.
Take `Cc1cc(C(C)(C)CC(C)(C)C)ccc1OCCOCC[N+](C)(C)Cc1ccccc1` [Methyl benzethonium chloride]: the gametocyte viability is 88.6 (concentration: 1 µM) and 6.6 (active) (concentration: 10 µM).
In the case of `C[N+](C)(CCOc1ccccc1)Cc1ccccc1.O=C([O-])c1cc2ccccc2cc1O` [Bephenium hydroxynaphthoate], the gametocyte viability runs as follows: (concentration: 1 µM) 87.3; (concentration: 10 µM) 89.9.
The like results for `C=C(CC)C(=O)c1ccc(OCC(=O)O)c(Cl)c1Cl` [Ethacrynic acid] were, in that order, 90.4 and 92.5.
For `O=C1c2cccc(O)c2C(=O)c2c(O)cccc21` [1,8-Dihydroxyanthraquinone], in that order: 82.8 and 85.1.
For the compound `CCSc1ccc2c(c1)N(CCCN1CCN(C)CC1)c1ccccc1S2` [Thiethylperazine dimalate], the gametocyte viability was 83.3 (concentration: 1 µM) and 32.4 (active) (concentration: 10 µM).
The like results for `CN(C)CCOC1=Cc2ccccc2Sc2ccc(Cl)cc21` [Zotepine] were, in that order, 91.1 and 86.
On to `CC(C)NCC(O)c1ccc(O)c(O)c1` (single isomer, unassigned; (+)) [(+)-Isoproterenol (+)-bitartrate salt], for which the gametocyte viability is 100 (concentration: 1 µM) and 97.8 (concentration: 10 µM).

Source of the values: the supplement of paper PMC12297408.
